Compounds with a hit are over-represented: about 7.6% of the library has one in this group of screens.
ELG1 repair inh: inhibitors of ELG1-dependent DNA repair in HEK293T cells | HEK293T ELG1-luciferase reporter, luminescence, 16 h; DNA damage induced by 5-fluorouridine | Potency, µM (titrated, usually from 46.1 µM), most hits filed as inhibitors | 330,000 tested, 2.3% active; also: nearly all actives have a fitted effect of over 55% in size
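Reporter activity after DNA damage by 5-fluorouridine is monitored. Compound-treated cells incubate 16 hr at 37 °C, then ONE-Glo is added for 30 min before luminescence reading.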
BRCA1 expr act: increases BRCA1 expression; 380,000 tested, 1.1% active; Potency, µM (top dose mostly 46.1 µM), usual class: activators; MCF7-BRCA1-FFLuc reporter, luminescence, 48 h; response scale: scaled: vehicle 0%, 10 µM genistein 100%; AID 624202; also: nearly all actives have a fitted effect of over 80% in size
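Activators of BRCA1 expression were detected as increased firefly luciferase luminescence in engineered MCF7 cells after 48 h compound incubation. Signals were scaled to genistein 10 microM as full activation.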
RORgamma inh: ROR gamma (mouse) transcription inhibition | Drosophila S2 Gal4-RORgamma UAS-luciferase reporter, 20 h | Potency, µM (titrated, usually from 53.6 µM), hits mostly inhibitors | 310,000 tested, 5.4% active; also: nearly all actives have a fitted effect of over 60% in size
Target sequence (P51450 whole entry, looked up, the tested form may be a part): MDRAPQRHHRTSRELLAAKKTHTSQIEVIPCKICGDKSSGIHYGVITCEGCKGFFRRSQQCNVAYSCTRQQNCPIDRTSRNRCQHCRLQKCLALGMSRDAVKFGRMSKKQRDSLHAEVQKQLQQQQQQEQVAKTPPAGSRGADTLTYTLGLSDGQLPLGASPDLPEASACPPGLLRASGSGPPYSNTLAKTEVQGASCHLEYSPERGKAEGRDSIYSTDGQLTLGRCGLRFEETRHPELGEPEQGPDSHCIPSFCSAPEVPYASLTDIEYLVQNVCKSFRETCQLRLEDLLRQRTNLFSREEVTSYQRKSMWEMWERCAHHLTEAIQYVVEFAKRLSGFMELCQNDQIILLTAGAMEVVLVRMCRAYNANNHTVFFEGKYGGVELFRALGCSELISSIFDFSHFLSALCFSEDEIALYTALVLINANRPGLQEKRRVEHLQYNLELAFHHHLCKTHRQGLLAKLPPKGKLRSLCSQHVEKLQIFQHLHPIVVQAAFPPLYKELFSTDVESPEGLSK
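Luciferase reporter read in Schneider cells carrying Gal4-RORγ (mouse) and UAS-Photinus luciferase; cells given compound 1 h before 700 uM copper sulfate induction, then incubated 20 h at ambient temperature.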
Gal4-VP16 FLuc: inhibits Gal4-VP16 luciferase reporter, ROR gamma counter-screen. AID 2546. 310,000 tested, 3.5% active. Potency, µM (doses to about 53.6 µM), actives largely listed as inhibitors. Drosophila S2 Gal4-VP16 UAS-luciferase, luminescence, 20 h;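 also: Gal4-VP16 expression switched on by copper sulfate through the metallothionein promoter; nearly all actives have a fitted effect of over 50% in size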
p53 reactivation: restores transcriptional activity of mutant p53; H1299 p53-A138V BP100-luciferase reporter, luminescence, 24 h; Potency, µM (doses to about 92.2 µM), actives largely listed as activators; 320,000 tested, 0.063% active; AID 504706; also: nearly all actives have a fitted effect of over 45% in size
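H1299 (p53-null), stable ts p53-A138V + BP100-Luc; 1000 cells/well, Opti-MEM/10% FBS; cpd 4 pt, 1:5; 24 h, 37 deg C, 5% CO2; detection reagent 10 min RT; luminescence.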
Giardia killer: Giardia lamblia killing; Giardia lamblia trophozoite viability; activity change, % at 7.66 µM, hits read low; 340,000 tested, 0.15% active; in the data active = activity change below about -80%; inconclusive = between about -30% and that limit;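 also: parasites exposed to compound for two days anaerobically before the ATP read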
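Giardia lamblia trophozoites (100 cells/well) were incubated with compounds for 48 h at 37 deg C under anaerobic conditions. Viability was read as ATP content by one-step luminescence after 15-30 min at room temperature.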
Of the large screens only hits and unclear results are named; the others gave an inactive call. Unless noted, calls follow the shape of the dose curve; as a rule, active = well fitted curve in the direction sought with a large enough effect; inconclusive = small, poorly fitted or top-dose-only effect, or another doubt; inactive = no such curve, though single readings can be large; an effect the other way counts as inactive or inconclusive.

c1csc(-c2nnc(-c3ccc(N4CCOCC4)cc3)o2)c1	ELG1 repair inh inconclusive, RORgamma inh inconclusive, Gal4-VP16 FLuc inconclusive, Giardia killer inconclusive
COc1cc2c(cc1OC)C(C)N(C(=O)c1cccc([N+](=O)[O-])c1)CC2 (configuration not stated)	ELG1 repair inh 18µM, RORgamma inh inconclusive
CCOc1ccc(S(=O)(=O)Nc2cccc(OC)c2)cc1	ELG1 repair inh inconclusive, Gal4-VP16 FLuc 18µM
C(=N\Nc1ccc2nncn2n1)/c1ccccn1	ELG1 repair inh 5.8µM
CC(=O)NC(c1ccc(Cl)cc1)c1ccc2cccnc2c1O (configuration not stated)	none (no result: ELG1 repair inh, RORgamma inh, Gal4-VP16 FLuc, p53 reactivation)
CCc1ccc(S(=O)(=O)Nc2cc3c(cc2C)n(C)c(=O)n3C)cc1	ELG1 repair inh inconclusive, RORgamma inh inconclusive, Gal4-VP16 FLuc 7.1µM
CC(=O)N=c1c(C#N)cc2c(=O)n3cccc(C)c3nc2n1CCCOC(C)C	ELG1 repair inh 7.3µM, Gal4-VP16 FLuc inconclusive
COC(=O)c1c(NC(=O)c2ccccc2)sc2c1CC(C)(C)NC2(C)C	none
O=S(=O)(Nc1cc(Cl)ccn1)c1ccc(Cl)cc1	none
CN1/C(=C/C(=O)CSc2ccccc2C(=O)O)C(C)(C)c2ccccc21	none
Cc1ccc(C)c(NC(=S)NNC(=O)c2csc3c2CCC(C)C3)c1 (configuration not stated)	RORgamma inh 5µM
CCCCC(=O)NC(c1ccc(Cl)cc1Cl)c1ccc2cccnc2c1O (configuration not stated)	ELG1 repair inh inconclusive, RORgamma inh 3.16µM, Gal4-VP16 FLuc 3.16µM, p53 reactivation inconclusive
CCOC(=O)C1CCN(c2ccccc2CN2CCN(c3ccccc3OCC)CC2)CC1	ELG1 repair inh 16µM
COc1ccc(-c2nnn(Cc3ccccc3)n2)cc1	ELG1 repair inh inconclusive, BRCA1 expr act 10µM, p53 reactivation inconclusive
COc1cccc(NC(=O)c2nc(S(C)(=O)=O)ncc2Cl)c1	ELG1 repair inh inconclusive, RORgamma inh 3.98µM, Gal4-VP16 FLuc 5.01µM
CS(=O)(=O)c1ccc2nc(NC(=O)c3ccc(NS(=O)(=O)c4cccc([N+](=O)[O-])c4)cc3)sc2c1	none
Brc1ccc(-c2csc(-c3c[nH]c4ccccc34)n2)cc1	ELG1 repair inh inconclusive, p53 reactivation 45µM
Oc1c(C(c2ccccc2)N2CCOCC2)ccc2ccccc12 (configuration not stated)	none (no result: ELG1 repair inh, RORgamma inh, Gal4-VP16 FLuc, p53 reactivation)
N#Cc1c(NC(=S)NC(=O)Cc2cccs2)sc2c1CCCCC2	ELG1 repair inh inconclusive, RORgamma inh 5.01µM, Gal4-VP16 FLuc 15.8µM
S=C1NC2(CCCCC2)Nc2ccccc21	RORgamma inh 7.1µM, Gal4-VP16 FLuc inconclusive
CC(=O)c1cccc(NS(=O)(=O)c2ccc(-c3cnc(C4CC4)o3)cc2)c1	ELG1 repair inh inconclusive, Gal4-VP16 FLuc 8.91µM
O=C1C(C=NCc2ccccn2)=C(O)c2ccccc21	ELG1 repair inh inconclusive, RORgamma inh 2.5µM, Gal4-VP16 FLuc 5µM
COc1ccnc(CSC(N)=Nc2cccc(C(F)(F)F)c2)c1	RORgamma inh 6.31µM, Gal4-VP16 FLuc 12.6µM
COc1ccc(OC)c(NC(=O)CN2CCC(C(=O)c3ccc(C)cc3)CC2)c1	ELG1 repair inh 20.6µM
O=C(c1ccc(OC(F)(F)F)cc1)c1ncc[nH]1	ELG1 repair inh inconclusive, BRCA1 expr act inconclusive
O=C(Nc1ccccc1)c1nc[nH]c1C(=O)NCCCCCCNC(=O)c1[nH]cnc1C(=O)Nc1ccccc1	ELG1 repair inh inconclusive (no result: RORgamma inh, Gal4-VP16 FLuc)
CC(=O)Nc1sc2c(c1C#N)CCCC2	Gal4-VP16 FLuc inconclusive (no result: ELG1 repair inh, p53 reactivation)
CCCCc1ccc(NC(=O)Nc2cc(C)nn2C)cc1	ELG1 repair inh 4.1µM

High-throughput results: PubChem, National Center for Advancing Translational Sciences (NCATS)
